KB-3-1 cytotox = qHTS assay for MDR1-selective chemotherapeutics: Primary screen using the parental adenocarcinoma cell KB-3-1. KB-3-1 viability, CellTiter-Glo ATP luminescence, 72 h. Potency, µM (titrated, usually from 46.1 µM), usual class: cytotoxic. 400,000 tested, 1.4% active. AID 1347075, 2019; also: nearly all actives have a fitted effect of over 60% in size
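Parental KB-3-1 viability, qHTS format: 72 h compound exposure, 37 °C; CellTiter-Glo; media-only wells and DMSO plates as controls; concentration-effect fits on corrected data.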
PTAP TSG101 blk = qHTS Assay for Iinhibitors of HIV-1 Budding by Blocking the Interaction of PTAP/TSG101. Fluorescence polarization, FITC-PTAP peptide / Tsg101 binding. Potency, µM (top dose mostly 115 µM), usual class: inhibitors. 340,000 tested, under 10 active. Tumor susceptibility gene 101 protein (Homo sapiens), Q99816; active = well fitted inhibition curve with a large enough effect in the main read-out, with a control signal flat, not every such curve was filed as active; inconclusive = small, poorly fitted or top-dose-only effect, or effect the other way, or a change in a side signal; inactive = no such curve, though single readings can be large or run the other way
Target sequence (Q99816 whole entry, looked up): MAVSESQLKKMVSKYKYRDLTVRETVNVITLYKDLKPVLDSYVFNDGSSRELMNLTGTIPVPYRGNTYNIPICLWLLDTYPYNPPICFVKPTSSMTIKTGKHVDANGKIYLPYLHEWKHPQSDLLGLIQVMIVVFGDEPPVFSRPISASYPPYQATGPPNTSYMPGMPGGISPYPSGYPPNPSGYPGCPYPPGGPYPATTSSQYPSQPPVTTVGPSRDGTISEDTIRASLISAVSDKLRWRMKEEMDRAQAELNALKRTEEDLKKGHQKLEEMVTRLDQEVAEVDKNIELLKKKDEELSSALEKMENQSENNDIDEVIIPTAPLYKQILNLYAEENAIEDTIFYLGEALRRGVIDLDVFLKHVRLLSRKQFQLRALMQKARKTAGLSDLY
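Tsg101 binding domain (10 uM final) was mixed with compound and a FITC-labeled PTAP peptide (50 nM final) in HEPES pH 7.5 buffer with NaCl, Tween 20, EDTA and TCEP; fluorescence polarization was read after 20 min at r.t.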
KB-V1 cytotox = qHTS assay for MDR1-selective chemotherapeutics: Primary screen using the drug-selected MDR subline cells KB-V1; AID 1347076, 2019; Potency, µM (titrated, usually from 46.1 µM), hits mostly cytotoxic; KB-V1 MDR cells viability, CellTiter-Glo, 72 h; 400,000 tested, 3.4% active; also: nearly all actives have a fitted effect of over 60% in size
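Compound-treated KB-V1 multidrug-resistant cells, 72 h, 37 degrees C; viability by CellTiter-Glo. Fitted qHTS curves give the values.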
MCF10A rereplic = A quantitative high throughput screen for small molecules that induce DNA re-replication in MCF 10a normal breast cells; MCF 10A DNA re-replication, Hoechst nuclear intensity, 48 h; Potency, µM (doses to about 46.1 µM), actives largely listed as activators; 350,000 tested, 2.9% active; AID 624296, 2012; also: nearly all actives have a fitted effect of over 50% in size
SW480 rereplic = A quantitative high throughput screen for small molecules that induce DNA re-replication in SW480 colon adenocarcinoma cells. SW480 DNA re-replication, Hoechst DNA content imaging, 48 h. Potency, µM (highest dose often 46.1 µM), hits mostly activators. 340,000 tested, 1.8% active; also: nearly all actives have a fitted effect of over 55% in size
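Readout is total intensity of Hoechst-stained nuclei, excited at 405 nm and collected at 500-530 nm. Compound treatment lasted 48 hr at 37 C in 5% CO2 before staining.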
RGS4 inh = Inhibitors of Regulator of G Protein Signaling (RGS) 4: qHTS. Regulator of G-protein signaling 4 (Homo sapiens), P49798. Transcreener GDP fluorescence polarization, RGS4-accelerated GTP hydrolysis. Potency, µM (highest dose often 114 µM), actives largely listed as inhibitors. 390,000 tested, 0.039% active; also: nearly all actives have a fitted effect of over 75% in size
Target sequence (P49798 whole entry, looked up): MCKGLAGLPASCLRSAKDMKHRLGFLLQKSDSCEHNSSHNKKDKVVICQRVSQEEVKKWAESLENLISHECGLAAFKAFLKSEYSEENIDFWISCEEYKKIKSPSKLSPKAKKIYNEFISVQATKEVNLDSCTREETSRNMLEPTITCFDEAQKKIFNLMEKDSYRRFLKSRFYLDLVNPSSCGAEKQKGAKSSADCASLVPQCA
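MLSMR compounds (23 nl, pin-transferred) preincubated 10 min at room temperature with a 500nM (2x) first reagent, then RGS4 at 900nM (2x) plus Transcreener GDP mix added; fluorescence polarization (620/688 nm) read before and after 90 min at 30 °C.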
Hits are given with their value; - = inactive; ? = inconclusive; . = no result shown; ! = repeats disagree. Only some compounds are listed: those with a hit (about 6.6% of all), similar ones and a draw of the others. Unless noted, calls follow the shape of the dose curve; as a rule, active = well fitted curve in the direction sought with a large enough effect; inconclusive = small, poorly fitted or top-dose-only effect, or another doubt; inactive = no such curve, though single readings can be large; an effect the other way counts as inactive or inconclusive.

SMILES | KB-3-1 cytotox | PTAP TSG101 blk | KB-V1 cytotox | MCF10A rereplic | SW480 rereplic | RGS4 inh
CC(C)CCNC(=O)c1c(N)n(Cc2ccc3c(c2)OCO3)c2nc3ccccc3nc12 | - | - | ? | ? | 2.59µM | -
O=C1NC(=O)C2(CCCc3ccc(N(CCCl)CCCl)cc32)N1 (configuration not stated) | - | - | - | 18.4µM | 16.4µM | -
CS(=O)(=O)NCc1nnc2n1-c1ccc(Cl)cc1C(c1ccccc1)=NC2 | - | - | - | - | - | -
Oc1ccc2c3c1O[C@H]1c4oc5ccccc5c4C[C@]4(O)[C@H](C2)N(CC2CC2)CC[C@@]314 | . | . | . | . | . | -
CC(C)(C)OC(=O)N(CCc1ccccc1)Cc1ccc(OCc2cccc(NC(=O)c3ccccc3)c2)cc1 | - | ? | - | - | ? | -
C=C1C(=O)O[C@@H]2C[C@@H](C)[C@@H]3C=CC(=O)[C@@]3(C)[C@@H](OC(=O)CC(=O)O[C@H]3[C@@H]4C(=C)C(=O)O[C@@H]4C[C@@H](C)[C@@H]4C=CC(=O)[C@]43C)[C@H]12 | - | - | - | ? | ? | -
Cc1ccc(C(=O)N[C@@H](C)CN2C3=NC[C@@H](Cc4ccccc4)N3C[C@H]2Cc2ccc(O)cc2)cc1Br | ? | . | - | - | - | -
O=[N+]([O-])c1ccc(O)c([N+](=O)[O-])c1 | - | - | ? | - | - | -
CC(N)(COP(=O)(O)Oc1ccccc1)C(=O)O (configuration not stated) | . | . | . | . | . | -
Cc1cc(C)cc(C(=O)OC2C[C@H]3CC[C@@H](C2)N3C)c1 (some centres not stated) | . | . | . | . | . | -
COC(=O)[C@H]1[C@H]2C[C@@H]3c4[nH]c5cc(OC)ccc5c4CCN3C[C@H]2C[C@@H](OC(=O)/C=C/c2cc(OC)c(OC)c(OC)c2)[C@@H]1OC | - | - | - | 5.8µM | 18µM | -
CCN(CC)S(=O)(=O)c1cc(NC(=O)C(C)N2CC=C(c3ccccc3)CC2)ccc1C (configuration not stated) | 21µM | - | 16µM | - | ? | -
C=CCC1(C(C)CCC)C(=O)N=C(S)NC1=O (configuration not stated) | . | . | . | - | - | .
Cc1ccc(S(=O)(=O)CC(C)(O)C(=O)Nc2cccc(C(F)(F)F)c2)cc1 (configuration not stated) | - | - | - | - | - | -
c1ccc2c(c1)OCC(C1=NCCN1)O2 (configuration not stated) | ? | - | - | 18µM! | ? | -
CSCCC(c1nnnn1Cc1ccccc1)N1CCC(n2c(=O)[nH]c3ccccc32)CC1 (configuration not stated) | - | . | 10µM | . | . | .
CN(C)C(=O)O/N=C(\N)COc1ccc(C(C)(C)C)cc1 | - | - | ? | ? | 12µM | -
O=C(COc1ccc(Br)cc1)N1CCN(C2CCCC2)CC1 | - | - | ? | - | - | -
NC(N)=NCCCCCCCCCCN=C(N)N | . | . | . | . | . | -
Cn1nc(-c2ccccc2)nc2c(=O)n(C)c(=O)nc1-2 | 4.6µM | . | 5.8µM | . | . | -
NCC(CC(=O)O)c1ccc(Cl)s1 (configuration not stated) | . | . | . | . | . | -
CCCN(C/C=C\I)[C@@H]1CCc2ccc(O)cc2C1 | . | . | . | . | . | -
CCCNC(=O)c1c(N)n(Cc2ccc3c(c2)OCO3)c2nc3ccccc3nc12 | - | - | ? | 0.651µM | 3.26µM | -
Nc1ccc(N)cc1 | . | . | . | - | - | .
CCn1nc(-c2ccccc2)nc2c(=O)n(C)c(=O)nc1-2 | 5.2µM | ? | - | 1.5µM | ? | -
SMILES | KB-3-1 cytotox | PTAP TSG101 blk | KB-V1 cytotox | MCF10A rereplic | SW480 rereplic | RGS4 inh
CN(C)c1ccc(/C=C/[N+](=O)[O-])cc1 | - | - | - | - | ? | -
CSCCC(c1nnnn1C1CCCCC1)N1CCC(n2c(=O)[nH]c3ccccc32)CC1 (configuration not stated) | - | . | - | . | . | .
O=c1c2ccccc2nc(-c2ccccc2)n1-c1ccccc1 | - | - | ? | - | - | -
c1cc2n(c1)-c1c(ccc3c1OCO3)CNC2c1ccc2c(c1)OCO2 (configuration not stated) | ? | - | 18µM | - | - | -
CCCCCCOc1ccc(C(=O)n2cnc(N)n2)cc1 | - | - | - | 23µM | - | -
COCCCn1c(=O)/c(=C\c2ccccc2OC(F)F)s/c1=C(/C#N)C(=O)NCCOC | - | - | - | 15µM | ? | -
COc1cc2c(cc1O)CC1c3c(cc(O)c(OC)c3-2)CCN1C (configuration not stated) | - | - | - | - | - | -
CC(C)(C)N1CC(C(=O)c2ccccc2)C1c1ccccc1 (configuration not stated) | - | - | 16µM | - | - | ?
Cc1ccccc1-[n+]1c(-c2ccccc2)cc(-c2ccccc2)cc1-c1ccccc1 | 6.51µM | - | - | - | 2.31µM | -
c1ccc(CCn2nnnc2CN2CCC(n3nnc4ccccc43)CC2)cc1 | - | - | 5.8µM | - | - | -
Cc1ccc(C(=O)N[C@@H](C)CN2C3=NC[C@H](Cc4ccccc4)N3C[C@H]2Cc2ccc(O)cc2)cc1Br | ? | - | - | ? | 13µM | -
CNC(C)[C@@H](O)c1ccc(O)cc1 (some centres not stated) | . | . | . | - | - | .
Cc1ccc(CN2C(=O)CN=C(c3ccccc3)c3ccccc32)cc1 | ? | - | 18.4µM | - | - | -
COc1ccc(CCNC(=O)N2c3ccccc3Sc3ccccc32)cc1 | ? | - | ? | 16µM | - | -
Fc1ccc(Cn2nnnc2CN2CCC(n3nnc4cc(C(F)(F)F)ccc43)CC2)cc1 | - | - | ? | 26µM | - | -
CCN(CC)C(=O)c1ccc(NC(=O)CCn2nc(-c3ccc(Cl)cc3)c3ccccc3c2=O)cc1 | - | . | - | . | . | -

Bioassay records as filed in PubChem.
